Consider 57 compounds from PubChem BioAssay AID1117361 (Southern Research Institute, 2015).

The whole screen tested about 3,600 compounds, of which about 900 (25%) were called active. No rule for the calls is given here. The list is a sample of the results. Potency and affinity values are given separately.

As a reminder, the inhibition is the change of the read-out against control, counted positive when it falls.

This experiment has as its target Protein Tat (Human immunodeficiency virus type 1 group M subtype B (isolate HXB2)) (UniProt P04608). The experiment in a line: HIV-1 Tat–TAR interaction blockers – biochemical, fluorescence polarization, FAM-labeled TAR RNA, counter-screen for Vif-APOBEC3G degradation inhibitor project, dose response (AID 1117361). The settings on record: Tat-TAR RNA binding; series mostly up to 100 µM; inhibition: at the top concentration. In general terms: Fluorescence polarisation rises when a labelled molecule tumbles more slowly, as on binding a larger partner.
In the case of `O=C(c1cnn2c(C(F)F)cc(C3CC3)nc12)N1CCc2ccccc2C1`, the “inhibition” value was 3.41% (inactive).

For `Cc1cc(F)ccc1S(=O)(=O)Nc1ccccc1C(=O)Nc1ccc2[nH]c(=O)[nH]c2c1`, the “inhibition” value is 0.68% (inactive).

For `Cc1ccccc1OCC(=O)NN1Cc2ccccc2C1=N`, the “inhibition” value was 0.68% (inactive).

On to `CN(C)CCNC(=O)C(=O)c1c(-c2ccccc2)cc2ccccn12`, for which the “inhibition” value is 3.3% (inactive).

`CCN1C(=O)c2ccccc2S(=O)c2ccc(C(=O)NC3CC3)cc21` (configuration not stated): the “inhibition” value is 6.08% (inactive).

For the compound `CCCCC(=O)NCCNC(=O)c1cc(OCC(F)(F)F)ccc1OCC(F)(F)F`, the “inhibition” value is 2.73% (inactive).

With `CC(C)NC(=O)c1cc(-c2ccco2)nn1-c1ccc(Cl)cc1`, the “inhibition” value was 21.7% (inactive).

In the case of `COc1ccccc1NC(=O)N1CCCC1C(=O)NC1CCCCC1` (configuration not stated), the outcome was inactive.

For `Cc1[nH]c(=O)nc(NN=Cc2ccc(Cl)cc2)c1C(=O)Nc1ccc(Cl)cc1`, the compound was classed as inactive.

As to `CN1C(=O)CSc2ccc(NC(=O)NCc3cccnc3)cc21`, the result was inactive.

As for `O=C(Nc1nc2ccc(Cl)cc2s1)C1CCCO1` (configuration not stated), the “inhibition” value was 6.08% (inactive).

On to `Nc1c2c(nc3ccccc13)CCC2`, for which the “inhibition” value was 4.09% (inactive).

On to `COc1cc(NC(=O)c2cccs2)c(OC)cc1NC(=O)CCn1nnc2ccccc21`, for which the call was inactive.

With `O=C(N/N=C/c1ccc(OC(=O)c2cccs2)cc1)c1cccc(F)c1`, the “inhibition” value was 2.7% (inactive).

As to `O=C(CS(=O)(=O)c1cn(Cc2ccc(F)cc2)c2ccccc12)N1CCCCC1`, the outcome was inactive.

On to `O=C(Nc1ccccc1-c1nnn(CC(=O)N2CCc3ccccc3C2)n1)C1CCC1`, for which the “inhibition” value is 8.78% (inactive).

For `CNc1nc(Sc2cccc(C(F)(F)F)c2)cc(C(F)(F)F)n1`, the “inhibition” value is 2.7% (inactive).

As to `CC(=O)n1nc(-c2ccc(Cl)cc2)nc1NCc1ccco1`, the “inhibition” value is 2.05% (inactive).

For `O=C(CCN1C(=O)c2ccccc2C1=O)NCc1ccco1`, the “inhibition” value was 2.34% (inactive).

For `O=C1CSC(c2nn(-c3ccccc3)cc2-c2cc3ccccc3oc2=O)N1Cc1ccco1` (configuration not stated), the “inhibition” value is 26.4% (inactive).

With `CCOC(=O)c1c(NC(=O)CCN2CCOCC2)sc(C)c1-c1ccccc1`, the compound was called inactive.

Consider `CC(=O)N1CCCc2cc(S(=O)(=O)N(C)CCC#N)ccc21`, for which the “inhibition” value was 2.7% (inactive).

In the case of `CCc1c(C)[nH]c(=S)c(C#N)c1C`, the “inhibition” value was 7.5% (inactive).

For `O=C(NCc1ccc(F)cc1)C1CCCN1C(=O)NCc1ccccc1` (configuration not stated), the result was inactive.

On to `CCCC(c1nnnn1CC(=O)OCC)N(Cc1cc2c(C)cc(C)cc2[nH]c1=O)C1CCCC1` (configuration not stated), for which the “inhibition” value was 16.4% (inactive).

For the compound `O=C(c1ccco1)N1CCN=C1SCc1ccccc1F`, the “inhibition” value is 6.82% (inactive).

For `Cc1ccccc1S(=O)(=O)Cc1ccc(C(=O)NCCCN2CCC(C)CC2)o1`, the “inhibition” value is 2.34% (inactive).

As for `O=C(CCCCl)Nc1nc(-c2ccc3c(c2)OCCO3)cs1`, the “inhibition” value is 4.12% (inactive).

With `CN(C)C(=O)c1cc(Cl)ccc1Sc1cc(Cl)ccc1Cl`, the “inhibition” value is 4.77% (inactive).

As to `COC(C[C@H]1O[C@@H]1[C@@H](O)COCc1ccccc1)OC`, the outcome was inactive.

In the case of `N#Cc1nc(Cc2cccc3ccccc23)oc1NCc1ccc(F)cc1`, the result was inactive.

Take `Cc1nc(C(=O)N(C)C)nn1-c1cc(Cl)cc(Cl)c1`: the “inhibition” value is 2.05% (inactive).

Consider `CCC(=O)Nc1nc2ccc(NC(C)=O)cc2s1`, for which the compound was classed as inactive.

Consider `CC(C)c1ccccc1N1CC(C(=O)O)CC1=O` (configuration not stated), for which the outcome was inactive.

As to `COc1ccc(/C(O)=C2/C(=O)C(=O)N(c3ccccn3)C2c2ccc(F)cc2)cc1` (configuration not stated), the “inhibition” value was 9.69% (inactive).

Consider `COc1cc(C2C(C(=O)c3ccco3)=C(O)C(=O)N2c2cc(C)on2)cc(Br)c1O` (configuration not stated), for which the “inhibition” value is 27.7% (inactive).

Turning to `O=C(C1CCCC1)N1CCCC(Nc2ccc(F)cc2)C1` (configuration not stated), the “inhibition” value was 1.67% (inactive).

On to `COc1ccccc1N1CCN(C(=O)c2cc(-c3cccs3)on2)CC1`, for which the result was inactive.

In the case of `O=C(c1cc(-c2cccs2)on1)N1CCCCC1`, the “inhibition” value was 4.73% (inactive).

Consider `COc1cccc2sc(N(C)c3ccccc3)nc12`, for which the outcome was inactive.

`CC1CCN(S(=O)(=O)c2cc(Br)cc(C(=O)NC3=NCCS3)c2)CC1`: the “inhibition” value is 4.05% (inactive).

In the case of `COc1cc(/C=N/NC(=O)c2ccc(NS(=O)(=O)c3cccs3)cc2)cc(OC)c1O`, the result was inactive.

As to `C=CCNC(=O)c1ccncc1`, the “inhibition” value is 2.03% (inactive).

Take `CCn1cc(C(=O)N2CCOCC2)c(=O)c2cc(S(=O)(=O)N(C)C3CCCCC3)ccc21`: the compound was classed as inactive.

In the case of `CSc1cccc(NC(=O)CN(c2cc(C)ccc2C)S(C)(=O)=O)c1`, the “inhibition” value was 6.08% (inactive).

With `CSc1cccc(NC(=O)C(C)C)c1`, the “inhibition” value was 19% (inactive).

In the case of `CCOC(=O)C1CCN(C(=O)c2ccc(Cl)c(S(=O)(=O)N3CCOCC3)c2)CC1`, the “inhibition” value was 13% (inactive).

In the case of `O=C(N/N=C/c1ccc(F)cc1)c1ccc(Br)cc1`, the “inhibition” value was 13.6% (inactive).

In the case of `CSCC[C@H](NC(=O)NCc1ccccc1F)C(=O)O`, the “inhibition” value was 2.03% (inactive).

As to `O=C(O)c1ccccc1NS(=O)(=O)c1ccccc1C(F)(F)F`, the “inhibition” value was 1.36% (inactive).

On to `COc1ccc(NC(=O)c2cccnc2C(=O)O)c(OC)c1`, for which the “inhibition” value was 4.95% (inactive).

`Cc1cc(=O)[nH]c2c1c(C)nn2C1CCCC1`: the compound was called inactive.

Consider `Cc1ccc2c(c1)c(=O)c1c3n2CCN(C(=O)CCl)C3CC1` (configuration not stated), for which the “inhibition” value was 16.4% (inactive).

As for `O=C(COC(=O)c1ccccc1OC(F)F)Nc1ccc2[nH]c(=O)[nH]c2c1`, the outcome was inactive.

Regarding `CCN(CC)C(=O)c1sc(NC(=O)c2ccc(Br)o2)c(C(=O)OC)c1C`, the “inhibition” value is 5.46% (inactive).

For the compound `CCc1c(C(=O)NCc2ccccc2Cl)[nH]c(C)c1C(C)=O`, the compound was classed as inactive.

In the case of `C=CCNC(=O)c1ccccc1Cl`, the compound was classed as inactive.
